The text below walks through data of PubChem BioAssay (NCI).

Holding throughout (assay): NCI-60 one-dose screen, 48 h (100 = growth as untreated, 0 = no growth, -100 = all killed)
Common to all, as to conditions: 10 µM unless noted

Experiment [1] deals with HCT-15 colon.
In experiment [2] the test system is HT29 colon.
Experiment [3] concerns SNB-75 CNS.
Experiment [4] deals with SNB-19 CNS.
Experiment [5] relates to U251 CNS.
For experiment [6], the system named is PC-3 prostate.
Experiment [7] relates to SK-MEL-5 melanoma.
For experiment [8], the system named is UACC-62 melanoma.
In experiment [9] the test system is LOX IMVI melanoma.
In experiment [10] the test system is SK-MEL-28 melanoma.

Compounds without any hit were thinned out: in the full panel of roughly 83,000, 20% have a hit.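 Percent growth is the endpoint: 0 to 100 indicates growth inhibition (40 means 60% inhibition), 0 means no net growth, and negative values indicate cell death.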 A number with no mark means an inactive call. Calls of active or inactive are those of the source. How the source made its calls: active means growth percent below 10; inactive means the rest.

On to `COC(=O)c1c2c(c(C)[n+]([O-])c1C)C(=O)C(NCc1ccc(F)cc1)=CC2=O`, for which the growth is 14% in experiment [1]; 7.24% (active) in experiment [2]; 128% in experiment [3]; 3.72% (active) in [4]; -13.9% (active) in [5]; 3.57% (active) in experiment [6]. Also, the growth in [7] was -47.9% (active); in experiment [8], -35.5% (active); in [9], 20.3%; in [10], 72.4%.

As for `O=C(COc1ccc(/C=C2\Oc3ccccc3C2=O)cc1)c1ccc(Cl)cc1`, the growth in [1] was 106%; in [2] it was 107%; in experiment [3] it was 103%; in experiment [4], 94.3%; in [5], 104%; in experiment [6], 98.2%. Besides, the growth was 109% in [7], 88.2% in experiment [8], 95.8% in experiment [9] and 120% in [10].

As to `O=C(c1ccc(Nc2nccc(NCCCCNc3ccnc4cc(Cl)ccc34)n2)cc1)N1CCCCC1`, the growth is 11.2% in experiment [1]; -11.3% (active) in experiment [2]; -23.5% (active) in experiment [3]; 24.7% in [4]; -31.6% (active) in experiment [5]; 28.7% in [6]. For the same compound, the growth in experiment [7] is -92.3% (active); in [8], -23% (active); in experiment [9], -83.2% (active); in [10], -52.5% (active).

In the case of `N#CC1=C(NC=O)Oc2c(ccc3ccccc23)C1c1ccccc1` (stereo not given), the growth was 30.3% in experiment [1]; 94% in [2]; 2.51% (active) in experiment [3]; 30.8% in [4]; 21.6% in experiment [5]; 18.3% in experiment [6]. The growth is -33.1% (active) in experiment [7], 30.9% in experiment [8], 34.1% in experiment [9] and 60.2% in experiment [10].

As to `C[C@]12CC[C@@H]3c4cc(OC(F)F)c(O)cc4CC[C@H]3[C@@H]1CC[C@@H]2OS(N)(=O)=O`, the growth in experiment [1] is 26.6%; in experiment [2], 19.5%; in experiment [3] it was -8.09% (active); in experiment [4], 51%; in experiment [5], 30%; in [6], 26.7%. The growth in experiment [7] is 0.18% (active); in experiment [8] it was 48%; in experiment [9], 40.4%; in experiment [10], 57.4%.

Take `CC(C)C(NC(=O)C1(NC(=O)OCc2ccccc2)CCCC1)C(=O)O` (stereo not given): the growth is 112% in experiment [1]; 105% in [2]; 92.3% in experiment [3]; 103% in experiment [4]; 86.7% in [5]; 102% in experiment [6]. For the same compound, the growth in [7] was 102%; in experiment [8], 106%; in [9] it was 90.2%; in experiment [10], 107%.

As for `O=C(/C=C/c1ccco1)c1ccc(Nc2nc(Nc3ccc(F)cc3)nc(Nc3ccc(Cl)cc3)n2)cc1`, the growth in experiment [1] is 78.5%; in experiment [2], 61.8%; in experiment [3], 62.5%; in experiment [4], 107%; in experiment [5], 73.2%; in experiment [6], 72.7%. Also, the growth in [7] is 73.8%; in experiment [8], 81.7%; in experiment [9], 74.7%; in experiment [10], 60.3%.

Turning to `C=C(C)[C@@H]1CC[C@]2(C(=O)NC3CCCCC3)CC[C@]3(C)[C@H](CC[C@@H]4[C@@]5(C)CCC(=O)C(C)(C)[C@@H]5CC[C@]43C)[C@@H]12`, the growth in [1] is 97.1%; in experiment [2] it was 85.7%; in experiment [3], 85.6%; in experiment [4] it was 84.2%; in experiment [5] it was 84.9%; in experiment [6], 60.1%. Further, the growth was 95.9% in [7], 76.9% in experiment [8], 92.2% in [9] and 97.1% in experiment [10].

In the case of `CC/C=C/C/C=C/C/C=C/C/C=C/C/C=C/C/C=C/CCC(=O)Nc1ccn([C@@H]2O[C@H](CO)[C@@H](O)C2(F)F)c(=O)n1`, the growth in [1] is 41.7%; in experiment [2], 36.4%; in [3] it was 37.4%; in experiment [4] it was 7.11% (active); in experiment [5], 22.4%; in experiment [6], 41%. The growth is 31.3% in experiment [7], -12.3% (active) in experiment [8], -49.9% (active) in [9] and 74.9% in [10].

Take `CC/C=C\C[C@H](O)C/C=C1/C(=O)C=C[C@@H]1C/C=C\CCCC(=O)OC`: the growth in experiment [1] is -20.3% (active); in [2], -54.7% (active); in experiment [3], 57.8%; in [4], 35.2%; in [5], -72.8% (active); in [6], -11.3% (active). Further, the growth in [7] is -84.7% (active); in [8], -40.3% (active); in [9] it was -76.9% (active); in experiment [10] it was -34.3% (active).

On to `FC(F)(F)c1cc(Nc2ccc3cc(OCCCN4CCOCC4)ccc3n2)ccc1Cl`, for which the growth in experiment [1] is -0.426% (active); in [2], -50.3% (active); in [3], 10.8%; in experiment [4], 41.1%; in [5], -10.6% (active); in experiment [6] it was 23.5%. The growth was 64.4% in [7], -29.7% (active) in experiment [8], -82.1% (active) in experiment [9] and 13.7% in experiment [10].

Consider `O=c1c2cc(F)ccc2sc2c(Nc3cccnc3)nc3ccccc3c12`, for which the growth in experiment [1] was 87.2%; in experiment [2], 110%; in [3] it was 71.9%; in [4], 94.1%; in experiment [5] it was 70.2%; in experiment [6] it was 88.9%. In addition, the growth is 88.9% in experiment [7], 101% in experiment [8], 89.4% in [9] and 103% in [10].

Consider `CNC(=O)NCC1OC(n2cnc3c(NC(=O)Nc4ccccc4)ncnc32)C(O[Si](C)(C)C(C)(C)C)C1CC(=O)N(C)OC` (stereo not given), for which the growth was 11.9% in [1]; -25.5% (active) in experiment [2]; -7.28% (active) in experiment [3]; 37.2% in [4]; -15.2% (active) in experiment [5]; -20.8% (active) in experiment [6]. Moreover, the growth was 25.9% in [7], 34.4% in [8], 18.6% in experiment [9] and 7.73% (active) in experiment [10].

As for `COc1ccc(NC(=O)CSc2nnc(-c3cc(-c4ccccc4)nc4ccccc34)n2-c2ccccc2)cc1`, the growth is 95.4% in experiment [1]; 106% in experiment [2]; 79.3% in [3]; 93.5% in experiment [4]; 100% in experiment [5]; 73.2% in experiment [6]. The growth was 90.8% in experiment [7], 73.8% in [8], 97.3% in experiment [9] and 95.7% in experiment [10].
